Bioassay records deposited in PubChem by several laboratories.
Mtb bLac sens – beta-lactam sensitization of Mtb H37Rv; M. tuberculosis H37Rv growth with meropenem, percent inhibition; inhibition, % at 25 µM; 0.27% of 330,000 active; call rule not given here;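 further: growth measured after seven days incubation then overnight dye step; 0% = bacteria only wells and 100% = bacteria with antibiotic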
Sa ugtP lethal – compounds lethal to S. aureus RN4220 ugtP deletion mutant; OD600 growth, 16 h; growth inhibition, % (test concentration not listed); 0.54% of 330,000 active; AID 1259309; in the data active means growth inhibition above about 68%;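 further: plate controls were untreated wells for no effect and antibiotic for full effect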
PfHsp40 rescue – restores yeast growth despite PfHsp40 toxicity; S. cerevisiae expressing PfHsp40, growth rescue, ATP luminescence; growth rescue, % at 12.5 µM; 0.68% of 340,000 active; AID 504582; in the data active means growth rescue above about 28%, passing the limit was not always enough;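 further: yeast W303a lacking pdr1 and pdr3 grown in galactose medium; growth measured after three days at 30 °C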
BH1578 lux ind – induces V. cholerae light production without autoinducers; V. cholerae BH1578 lux reporter, luminescence, 6 h; activation, % at 18.7 µM; 0.16% of 350,000 active; AID 588436; in the data active means activation mostly above about 9.7%, no sharp cut-off
Sa RN4220 lethal – kills Staphylococcus aureus RN4220; S. aureus RN4220 growth, OD600, 16 h; inhibition, % (test concentration not listed); 0.33% of 330,000 active; in the data active means inhibition above about 85%;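 further: plate controls were untreated cells for no effect and reference antibiotic for full effect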
* hit, by the source's call; i = inactive; ? = inconclusive; . = no result shown. Most compounds without a hit are left out; they make up all but 1.2% or so of the library.

SMILES	Mtb bLac sens	Sa ugtP lethal	PfHsp40 rescue	BH1578 lux ind	Sa RN4220 lethal
COc1ccc2sc(-c3ccccc3OC)c(-c3ccc(O)cc3)c2c1	33.8	.	21.9	-0.4	.
C#CCOCCOCCOCCNc1nc(N2CCN(C(=O)[C@H](CCCCN)n3cc([C@@H](N)C(C)CC)nn3)CC2)nc(N2CCN(C(=O)[C@H](Cc3cc4ccccc4[nH]3)n3cc([C@@H](N)CC(C)C)nn3)CC2)n1 (stereo partly specified)	91.3	.	38.6*	i	.
COC1C(OC(=O)c2ccc(C)[nH]2)C(O)C(Oc2ccc3c(O)c(NC(=O)c4ccc(O)c(CC=C(C)C)c4)c(=O)oc3c2Cl)OC1(C)C (stereo unspecified)	-4.6	100.3*	2.7	-0.4	94.1*
COc1ccc(C)cc1NC(=O)COC(=O)c1ccc([N+](=O)[O-])o1	95.0	0.1	76.7*	i	6.9
COC(=O)C(CCSC)NC(=O)Nc1cc(C)ccc1C (stereo unspecified)	.	-0.5	.	.	5.7
CC(C)CC(=O)NC(=S)Nc1ccc(S(=O)(=O)Nc2nccs2)cc1	-4.0	91.6*	0.2	-0.2	1.8
CCOc1ccc(NS(=O)(=O)c2ccc(C(=O)N(C)CC(=O)Nc3ccc(OC)cc3)cc2)cc1	-12.4	5.5	0.2	-0.3	3.6
CN(C)S(=O)(=O)c1cccc(NC(=O)COC(=O)c2ccc([N+](=O)[O-])o2)c1	-1.6	4.8	-0.8	-0.2	2.8
COc1ccc(/C=C/C(=O)c2ccc([N+](=O)[O-])o2)cc1	100.2	.	-0.3	i	.
CC(C)c1ccc(-n2c(O)c(/C=N/NC(=O)c3ccccc3O)c(=O)[nH]c2=S)cc1	2.3	10.1*	-1.3	i	88.5
CC(C)CC(=O)NC(=S)Nc1ccc(S(=O)(=O)N2CCN(C)CC2)cc1	3.4	85.9*	0.2	-0.2	2.9
CCn1c(CNc2ccc(Cl)cc2)nnc1SCc1ccccc1	-3.3	-3.6	119.7*	0.3	-1.9
Cc1ccccc1/C=C/C(=O)c1ccc([N+](=O)[O-])o1	100.2	.	.	.	.
CCN1C(=NCc2ccco2)NC(c2cccc(C(F)(F)F)c2)C(C(=O)OC)=C1C (stereo unspecified)	.	-2.1	.	.	-0.9
O=C(C(=O)c1cc(Br)ccc1O)c1cc(Br)ccc1O	.	100.3*	111.8*	.	100.2*
CC(C)[C@@H]1CC[C@@H](C)C[C@H]1OC(=O)C[n+]1cc(-c2ccc(Cl)cc2)n2c1CCCCC2	99.2	100.4*	1.0	-0.8	100.6*
Cc1ccc(-n2c(C)cc(=O)cc2C)cc1[N+](=O)[O-]	-5.1	20.1	1.4	24.9*	6.6
C[C@H]1c2cccc(O)c2C(O)=C2C(=O)C3(O)C(O)=C(C(N)=O)C(=O)[C@@H](N(C)C)[C@@H]3[C@@H](O)[C@@H]21 (stereo partly specified)	98.2	.	-0.5	-3.0	.
O=C(O)c1cc(N2N=C(C(F)(F)F)/C(=C/C=C/c3ccco3)C2=O)ccc1Cl	.	-1.7	112.3*	-0.7	15.8
CCN(CC)c1ccc(C=NNc2nc(C)cc(=O)[nH]2)cc1	.	-3.5	.	.	3.9
O=C(c1c(O)c2ccccc2oc1=O)C1CCCCC1	-5.3	22.3	0.3	i	48.4
O=C1C=C(c2ccc(Cl)c(C(F)(F)F)c2)CC(c2ccc(F)cc2)C1 (stereo unspecified)	.	11.9	.	.	-16.3
O=C(COC(=O)c1ccc([N+](=O)[O-])o1)NCc1ccc2c(c1)OCO2	70.5	6.2	167.8*	i	10.6
CCCN1CCCC[C@H]1C(=O)Nc1c(C)cccc1C	-4.3	.	43.1*	-0.5	.
COc1ccc(C=Nn2c(C)nnc2C)c(OC)c1OC	.	9.0	.	.	10.4
SMILES	Mtb bLac sens	Sa ugtP lethal	PfHsp40 rescue	BH1578 lux ind	Sa RN4220 lethal
CC(=O)OCC1=C(C(=O)O)N2C(=O)[C@@H](NC(=O)Cc3cccs3)[C@H]2SC1	3.8	98.9*	0.4	-0.4	99.3*
O=C(N/N=C/c1c(O)n(C2CCCCC2)c(=S)[nH]c1=O)c1ccccc1O	2.0	92.4*	-0.8	i	76.7
CC/C(=C\C=C\[C@@H]1C=C[C@@H]2CCC[C@H]2[C@@H]1C(=O)c1ccc[nH]1)[C@@H]1O[C@@H]([C@@H](C)C(=O)O)CC[C@@H]1C	-2.9	98.5*	.	i	99.6*
CN(Cc1c(C(=O)NN=Cc2ccccc2)nnn1-c1nonc1N)c1ccccc1	.	-2.0	.	.	1.4
COC(=O)C1C(=O)CC(C)(O)C(C(=O)OC)C1C=Cc1ccccc1 (stereo unspecified)	.	2.6	.	.	5.7
Cc1ccn(CC(=O)NN=Cc2cc([N+](=O)[O-])ccc2O)n1	.	83.3*	.	.	92.9*
C#CCOCCOCCOCCNc1nc(N2CCN(C(=O)C(CCCCN)n3cc(C(N)CO)nn3)CC2)nc(N2CCN(C(=O)C(C(C)CC)n3cc(C(N)Cc4ccc(O)cc4)nn3)CC2)n1 (stereo unspecified)	.	2.3	.	.	0.7
COC(=O)C1=CN(C)C=C(C(=O)OC)C1c1ccsc1	.	-0.8	-0.1	16.7*	2.0
COc1cc(C#Cc2c(-c3cncn3C)n(C)c3ccc(Br)cc23)cc(OC)c1	100.0	98.7*	?	-0.7	99.3*
Cc1ccnc(NS(=O)(=O)c2ccc(NC(=O)C=Cc3cccs3)cc2)n1	.	-5.0	.	.	-3.7
COc1ccc(C(=O)/C=C2/C(=O)Nc3ccccc32)cc1OC	84.4	.	-1.6	i	.
